CYP2C19 inhib: human CYP2C19 inhibition. inhibition, % at 5 µM. P33261. 21% of 96,000 active. CYP2C19 Supersomes, luciferin-H EGE luminescence, 30 min;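 active = CYP2C19 inhibition above a set limit at 5 µM in the primary screen, cut at about 50% in these data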;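 note: plate controls were negative control wells for no effect and 2.5 mM tranylcypromine positive control for full effect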
Target sequence (P33261 whole entry, looked up): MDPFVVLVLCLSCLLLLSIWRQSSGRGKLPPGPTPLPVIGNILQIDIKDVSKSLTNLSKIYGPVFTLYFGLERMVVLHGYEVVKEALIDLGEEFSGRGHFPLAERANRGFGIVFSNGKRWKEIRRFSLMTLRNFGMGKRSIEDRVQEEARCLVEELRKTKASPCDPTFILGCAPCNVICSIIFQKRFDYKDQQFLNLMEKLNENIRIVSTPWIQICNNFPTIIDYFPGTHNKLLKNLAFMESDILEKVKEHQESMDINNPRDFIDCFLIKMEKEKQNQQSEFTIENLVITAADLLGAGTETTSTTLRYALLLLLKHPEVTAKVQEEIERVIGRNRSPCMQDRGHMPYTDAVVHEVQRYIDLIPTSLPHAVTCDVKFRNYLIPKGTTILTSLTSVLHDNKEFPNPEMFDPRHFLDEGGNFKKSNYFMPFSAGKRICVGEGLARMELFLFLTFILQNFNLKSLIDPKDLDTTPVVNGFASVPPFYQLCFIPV
CYP2C9 activ: CYP2C9 (human) activation; P11712; AID 1024; activation factor at 5 µM; recombinant CYP2C9, luciferin-H conversion, luminescence; active compounds read high; factor 1 = untreated enzyme, 0 = blocked; 1.4% of 96,000 active;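 active = activation factor of 2 or more for CYP2C9 at a 5 µM dose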;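 note: 0 = sulfaphenazole-blocked wells and 1 = vehicle-only wells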
CYP2C19 act: activators of human cytochrome P450 2C19. 96,000 tested, under 10 active. recombinant CYP2C19, luciferin-H EGE luminescence; active compounds read high; 0 = fully inhibited enzyme, 1 = untreated enzyme. AID 1025. activation factor at 5 µM. P33261;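 active = activation factor of at least 2 at 5 µM in the primary screen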;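 note: 0 = wells with 2.5 mM tranylcypromine and 1 = vehicle-only wells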
CYP2C9 inhib: human CYP2C9 inhibition. AID 777. CYP2C9 Supersomes, luciferin-H conversion, luminescence. inhibition, % at 5 µM. 20% of 96,000 active;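 active = blocking of liver enzyme CYP2C9 beyond about 50% at 5 µM, limit read from the data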
PLK1 PBD inh: Plk1 (human) PBD binding inhibition | AID 693 | Plk1 PBD phosphopeptide binding, fluorescence polarization | 0.13% of 97,000 active | P53350 | inhibition, %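 (tested at about 20 µM)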; in the data active = inhibition above about 34%, passing the limit was not always enough
PLK1 kinase inh: blocks human PLK1 kinase activity. inhibition, % at 10 µM. 0.53% of 97,000 active. recombinant PLK1 kinase, TR-FRET peptide phosphorylation;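 active = inhibition of 50% or more in the single-concentration screen; inactive = inhibition below 50%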;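 note: 0% = DMSO max control and 100% = H-89 dihydrochloride min control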
An asterisk follows results filed as active; . = no result shown. Sampled rows, rich in hits. Any-hit rate of the full collection: about 28%.

SMILES	CYP2C19 inhib	CYP2C9 activ	CYP2C19 act	CYP2C9 inhib	PLK1 PBD inh	PLK1 kinase inh
Cc1ccc(N=Nc2c(O)[nH]c(=O)[nH]c2=O)c([N+](=O)[O-])c1	-2	1	1	3	11	-8
O=c1[nH]c(=S)n(Cc2ccc(F)cc2)c(O)c1C=NCc1cccnc1	66*	0.8	0.3	15	25	-10
O=C1NC(=O)[C@]2(Cc3ccccc3N3CCN(c4ccccc4)CC32)C(=O)N1Cc1ccccc1 (stereo partly specified)	71*	0.1	0.3	91*	14	2
CCOC(=O)c1c(C)[nH]c(C(=O)C(Cc2ccccc2)N(C)C)c1C (stereo unspecified)	37	0.2	0.6	84*	-3	-9
N#CC1=C(N)Oc2c(c(=O)oc3ccccc23)C1c1ccc(OC(=O)N2CCOCC2)cc1 (stereo unspecified)	.	.	.	.	.	-6
O=C(C1CC(=O)N(c2ccc(F)c(Cl)c2)C1)N1CCC2(CC1)OCCO2 (stereo unspecified)	18	1	0.8	-2	-29	-16
CCn1nc(-c2cccs2)nc2c(=O)n(C)c(=O)nc1-2	99*	0.1	0	91*	.	.
CC(C)CC1C(C#N)=C(N)Oc2c1c(=O)oc1ccccc21 (stereo unspecified)	28	0.2	0.7	77*	11	-12
O=C(c1cccn2c(=O)c3ccc(Cl)cc3nc12)N1CCC2(CC1)OCCO2	14	0.9	0.9	14	21	-19
CCOC(=O)c1c(-n2c(C)cc(/C=C3/C(=O)NC(=O)N(CC)C3=O)c2C)sc2c1CCCC2	.	.	.	.	-24	-11
CCOC(=O)C(C)Oc1cc(C)cc2oc(=O)c3c(c12)CCCC3 (stereo unspecified)	49	0.2	0.5	78*	.	.
COC(=O)C(C)Oc1cc(C)cc2oc(=O)c3c(c12)CCCC3 (stereo unspecified)	55*	0.1	0.4	92*	13	-15
CN1CCc2nc3ccc(F)cc3c(C(N)=O)c2C1	-9	1	1.1	0	2	-2
C=CP(=O)(O)c1ccccc1	3	0.9	1	8	.	.
CCCCN1C(=O)NC(=O)C2(Cc3ccccc3N3CCOCC32)C1=O (stereo unspecified)	70*	0.3	0.3	67*	-4	-3
CCC(C)C1N=C(c2ccccc2)c2cc(Cl)ccc2N(CC(=O)NCc2ccco2)C1=O (stereo unspecified)	-9	1	1.1	-3	6	-9
N#CC1=C(N)Oc2c(c(=O)oc3ccccc23)C1c1ccncc1 (stereo unspecified)	57*	0	0.4	96*	0	-5
CC(C)C(=O)c1cn(Cc2ccccc2C#N)c2ccccc12	60*	0.5	0.4	49	19	-7
O=c1c2ccccc2nc(N2CCCC2)n1-c1ccc(Cl)cc1	67*	0.9	0.3	13	-12	-5
CCOc1ccc(C2(C#N)CC[N+](C)(C)CC2)cc1	-1	1.1	1	-6	39	-11
CCOC(=O)c1c(-n2c(C)cc(C=C3C(=O)NC(=S)NC3=O)c2C)sc2c1CCCC2	28	0.3	0.7	67*	42	-27
COC(=O)CC1=C(C(=O)OC)C2(C(=O)N(C)c3ccccc32)C(C#N)=C(N)O1 (stereo unspecified)	-10	1.1	1.1	-10	.	.
COC(=O)C1=C(N)Oc2c(c(=O)oc3ccccc23)C1c1cccnc1 (stereo unspecified)	23	0.1	0.8	92*	-5	7
CCCOP(=O)(O)c1c([N+](=O)[O-])cc(C(F)(F)F)cc1[N+](=O)[O-] (tested in a mixture with another compound)	8	0.8	0.9	20	16	-7
Cc1nc2c(c(C)nn2-c2ccccc2)c(C)c1CCC(=O)N1CCC2(CC1)OCCO2	16	0.9	0.8	5	.	.
SMILES	CYP2C19 inhib	CYP2C9 activ	CYP2C19 act	CYP2C9 inhib	PLK1 PBD inh	PLK1 kinase inh
CCOC(=O)c1cc(C)n(CCc2cnc[nH]2)c1C	100*	0	0	99*	.	.
CCCC(=O)C1C(=O)NC(=O)NC1=O	4	0.9	1	6	2	0
COC(=O)C(C)Oc1cc(C)cc2oc(=O)c3c(c12)CCC3 (stereo unspecified)	72*	0.1	0.3	92*	30	-2
COc1ccc(C(CC(=O)N2CCC3(CC2)OCCO3)NS(=O)(=O)c2ccc(F)cc2)cc1 (stereo unspecified)	1	0.9	1	7	-5	-7
CN1C(=O)NC(=O)C2(Cc3ccccc3N3CCOCC32)C1=O (stereo unspecified)	0	0.9	1	8	-6	-16
CCOC(=O)c1ccc(N2C(=O)CC(N3CC=C(c4ccc(F)cc4)CC3)C2=O)cc1 (stereo unspecified)	37	0.4	0.6	64*	-2	-5
COC(=O)c1cc(COc2cc(C)cc3oc(=O)c4c(c23)CCC4)c(C)o1	78*	0	0.2	97*	.	.
COC(=O)c1c(C)[nH]c(C(=O)C(Cc2ccccc2)N(C)C)c1C (stereo unspecified)	92*	0.1	0.1	92*	-14	-10
CC(C)C1(C)N=C(c2ncccc2C(=O)O)NC1=O (stereo unspecified)	0	1.2	1	-22	4	-4
Cc1ccccc1C1=NCC(=O)N(CC(=O)NCc2ccco2)c2sc3c(c21)CCCC3	66*	0.2	0.3	84*	-14	-10
CCOc1ccc(C2C(C#N)=C(N)Oc3c2c(=O)oc2ccccc32)cc1 (stereo unspecified)	9	0.2	0.9	83*	8	-14
CCCCCCn1c(O)c(C=Nc2c(C)n(C)n(-c3ccccc3)c2=O)c(=O)[nH]c1=O	4	0.6	1	43	-31	-24
CC(C)(C)c1ccc(O)c(CN2CCN(c3ccccc3)CC2)c1	22	0.8	0.8	22	-3	14
S=C1CN=C(c2ccccc2)c2cc(Cl)ccc2N1	.	.	.	.	17	-9
CC1(C)CN=C(Nc2nc3ccccc3s2)S1	30	0.7	0.7	31	21	-9
COc1ccc(N2C(=O)CC(N3CCC(n4c(=O)[nH]c5ccccc54)CC3)C2=O)cc1 (stereo unspecified)	18	1.1	0.8	-9	-4	-4
Cc1cc(OCC(=O)OC(C)C)c2c3c(c(=O)oc2c1)CCCC3	6	0.7	0.9	28	-1	0
O=c1[nH]c(=O)n(CCc2ccccc2)c(O)c1C=NCCN1CCNCC1	-15	1.1	1.1	-12	9	-4
CN(Cc1ccccc1)C(=C(Cl)Cl)/C(=C1/NCCN1Cc1ccc(Cl)nc1)[N+](=O)[O-]	93*	0.5	0.1	49	-11	12
